In PubChem BioAssay AID1159580 (chemical genetic matrix, 2015):
Where “and” joins values, the source holds several entries; their conditions need not be identical. Equal values may be shown once. Screen size: about 5,500 compounds; about 2,000 (36%) were called active. About 18% were inconclusive and are not listed. Rule as the data show it: active = normalized growth mostly below about 0.91 (no sharp cut-off); inconclusive = no clear call, values can overlap the other calls; inactive = mostly above about 0.92. This is one part of the list.

Experiment: chemical genetic growth profiling, strain panel (AID 1159580);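 also: tested at 20 µM; growth read once vehicle control cultures reached saturation at 30 °C; 1 = growth at the plate median or of vehicle wells; lower values mean less growth of the strain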
Conditions: S. cerevisiae deletion strains, growth OD

Measured: normalized growth

C=CC(C1=CC(=O)C(OC)=CC1=O)c1ccc(O)cc1 (configuration not stated)
inactive: locus YAL013W, strain DEP1, active compounds read low 1.04 | locus YAL021C, strain ccr4, active compounds read low 1.03 | locus YAL026C, strain drs2, active compounds read low 0.977 | locus YAL030W, strain snc1, active compounds read low 1.01 | locus YBL061C, strain skt5, active compounds read low 0.996 | locus YBR009C, strain hhf1, active compounds read low 0.99 | locus YBR021W, strain FUR4, active compounds read low 1.04 | locus YBR023C, strain chs3, active compounds read low 0.992 | locus YBR171W, strain sec66, active compounds read low 1.02 | locus YBR229C, strain ROT2, active compounds read low 0.945 | locus YBR231C, strain swc5, active compounds read low 0.989 | locus YBR279W, strain paf1, active compounds read low 1 | locus YCL011C, strain gbp2, active compounds read low 0.998 | locus YCL016C, strain dcc1, active compounds read low 0.99 | locus YCL029C, strain bik1, active compounds read low 0.987 | locus YCL069W, strain vba3, active compounds read low 1.01 | locus YCR088W, strain abp1, active compounds read low 1.02 | locus YDL005C, strain med2, active compounds read low 0.999 | locus YDL035C, strain GPR1, active compounds read low 0.974 | locus YDL040C, strain nat1, active compounds read low 0.999 | locus YDL074C, strain BRE1, active compounds read low 0.987 | locus YDL101C, strain DUN1, active compounds read low 0.986 | locus YDL185W, strain tfp1, active compounds read low 0.944 | locus YDL192W, strain arf1, active compounds read low 0.981 | locus YDR001C, strain nth1, active compounds read low 1.01 | locus YDR069C, strain doa4, active compounds read low 0.991 | locus YDR101C, strain arx1, active compounds read low 0.991 | locus YDR137W, strain rgp1, active compounds read low 0.989 | locus YDR150W, strain NUM1, active compounds read low 1.01 | locus YDR159W, strain sac3, active compounds read low 0.94 | locus YDR162C, strain NBP2, active compounds read low 0.942 | locus YDR195W, strain ref2 1.03 | locus YDR297W, strain sur2, active compounds read low 0.986 | locus YDR318W, strain mcm21, active compounds read low 0.953 | locus YDR334W, strain swr1, active compounds read low 1.02 | locus YDR335W, strain msn5, active compounds read low 1.01 | locus YDR388W, active compounds read low 0.964 | locus YDR392W, strain spt3, active compounds read low 0.825 | locus YDR502C, strain sam2, active compounds read low 0.967 | locus YEL003W, strain gim4, active compounds read low 0.979 | locus YEL037C, strain rad23, active compounds read low 1.01 | locus YEL061C, strain CIN8 (second series), active compounds read low 1.01 | locus YEL061C, strain CIN8, active compounds read low 0.992 | locus YER015W, strain faa2, active compounds read low 0.995 | locus YER016W, strain bim1, active compounds read low 1 | locus YER110C, active compounds read low 0.927 | locus YER111C, strain swi4, active compounds read low 0.998 | locus YER155C, strain BEM2 (second series), active compounds read low 0.891 | locus YER155C, strain BEM2, active compounds read low 1 | locus YER167W, strain BCK2, active compounds read low 0.973 | locus YFR010W, strain ubp6, active compounds read low 0.998 | locus YGL078C, strain dbp3, active compounds read low 0.985 | locus YGL086W, strain mad1, active compounds read low 1 | locus YGL167C, strain pmr1, active compounds read low 1.01 | locus YGL173C, strain kem1, active compounds read low 0.997 | locus YGL227W, strain vid30, active compounds read low 0.999 | locus YGL240W, strain doc1, active compounds read low 0.972 | locus YGL248W, strain PDE1, active compounds read low 0.992 | locus YGL253W, strain hxk2, active compounds read low 1.02 | locus YGR078C, strain PAC10, active compounds read low 1.01 | locus YGR135W, strain pre9, active compounds read low 0.963 | locus YGR252W, strain gcn5, active compounds read low 0.904 | locus YHR013C, strain ard1, active compounds read low 1.02 | locus YHR027C, strain rpn1, active compounds read low 0.995 | locus YHR030C, strain SLT2, active compounds read low 0.98 and 1.04 | locus YHR079C, strain IRE1 (second series), active compounds read low 0.982 | locus YHR079C, strain IRE1, active compounds read low 1.01 | locus YHR094C, strain hxt1, active compounds read low 0.96 | locus YHR129C, strain ARP1, active compounds read low 0.991 | locus YHR142W, strain chs7, active compounds read low 1.01 | locus YHR200W, strain rpn10, active compounds read low 0.965 | locus YIL066C, strain RNR3, active compounds read low 0.92 | locus YIL073C, strain SPO22, active compounds read low 0.964 | locus YIL125W, strain kgd1, active compounds read low 0.987 | locus YIR030C, strain dcg1, active compounds read low 0.991 | locus YJL092W, strain hpr5, active compounds read low 1 | locus YJL095W, strain BCK1 (second series), active compounds read low 0.998 | locus YJL095W, strain BCK1, active compounds read low 1.03 and 1.06 | locus YJL115W, strain asf1, active compounds read low 1.02 | locus YJL129C, strain trk1, active compounds read low 1.03 | locus YJL134W, strain LCB3, active compounds read low 0.978 | locus YJL154C, strain vps35, active compounds read low 1.01 | locus YJL164C, strain tpk1, active compounds read low 0.987 | locus YJL166W, strain qcr8, active compounds read low 1 | locus YJL168C, strain set2, active compounds read low 0.984 | locus YJL187C, strain SWE1 (second series), active compounds read low 0.997 | locus YJL187C, strain SWE1, active compounds read low 1 | locus YJR043C, strain POL32, active compounds read low 0.941 | locus YJR066W, strain TOR1, active compounds read low 0.983 | locus YJR075W, strain HOC1, active compounds read low 1.01 | locus YKL009W, strain mrt4, active compounds read low 0.957 | locus YKL068W, active compounds read low 0.971 | locus YKL085W, strain MDH1 (second series), active compounds read low 0.987 | locus YKL085W, strain MDH1, active compounds read low 0.987 | locus YKL160W, strain elf1, active compounds read low 0.985 | locus YKL190W, strain CNB1, active compounds read low 1.01 | locus YKR001C, strain vps1, active compounds read low 0.966 | locus YKR026C, strain gcn3, active compounds read low 1.01 | locus YKR091W, strain srl3, active compounds read low 1.01 | locus YLL001W, strain dnm1, active compounds read low 0.958 | locus YLL026W, active compounds read low 1 | locus YLL041C, strain sdh2, active compounds read low 1.01 | locus YLR027C, strain aat2, active compounds read low 1 | locus YLR039C, strain RIC1, active compounds read low 1.02 | locus YLR058C, strain SHM2, active compounds read low 0.925 | locus YLR102C, strain apc9, active compounds read low 0.984 | locus YLR113W, strain HOG1, active compounds read low 0.967 | locus YLR221C, strain rsa3, active compounds read low 0.989 | locus YLR258W, strain gsy2, active compounds read low 1.01 | locus YLR262C, strain YPT6 (second series), active compounds read low 0.996 | locus YLR262C, strain YPT6, active compounds read low 1.01 | locus YLR268W, strain sec22, active compounds read low 1.01 | locus YLR320W, strain mms22, active compounds read low 0.988 | locus YLR330W, strain CHS5, active compounds read low 1 | locus YLR342W, strain FKS1 (second series), active compounds read low 0.935 | locus YLR342W, strain FKS1, active compounds read low 0.987 | locus YLR357W, strain rsc2, active compounds read low 0.993 | locus YLR370C, strain arc18, active compounds read low 1.01 | locus YLR371W, strain rom2, active compounds read low 0.965 | locus YLR384C, strain iki3, active compounds read low 1.03 | locus YLR418C, strain cdc73, active compounds read low 0.933 | locus YML016C, strain PPZ1, active compounds read low 0.976 | locus YML032C, strain rad52, active compounds read low 0.947 | locus YML120C, strain ndi1, active compounds read low 1 | locus YML124C, strain tub3, active compounds read low 0.99 | locus YMR058W, strain fet3, active compounds read low 1.01 | locus YMR078C, strain ctf18, active compounds read low 0.989 | locus YMR125W, strain sto1, active compounds read low 1.02 | locus YMR129W, active compounds read low 1 | locus YMR205C, strain PFK2, active compounds read low 0.992 | locus YMR223W, strain ubp8, active compounds read low 0.967 | locus YMR231W, strain pep5, active compounds read low 1.01 | locus YMR263W, strain SAP30, active compounds read low 1.01 | locus YMR307W, strain GAS1, active compounds read low 1.06 | locus YNL067W, strain RPL9B, active compounds read low 1.06 | locus YNL071W, strain lat1, active compounds read low 1.01 | locus YNL153C, strain GIM3, active compounds read low 1.01 | locus YNL183C, strain NPR1, active compounds read low 0.983 | locus YNL209W, strain ssb2, active compounds read low 0.994 | locus YNL233W, strain BNI4, active compounds read low 1.01 | locus YNL248C, strain rpa49, active compounds read low 1 | locus YNL250W, strain rad50, active compounds read low 0.98 | locus YNL271C, strain bni1, active compounds read low 0.99 | locus YNL298W, strain CLA4, active compounds read low 0.961 | locus YNL307C, strain MCK1, active compounds read low 0.969 | locus YNL322C, strain KRE1 (second series), active compounds read low 0.981 | locus YNL322C, strain KRE1, active compounds read low 0.994 | locus YNR049C, strain mso1, active compounds read low 1.01 | locus YNR052C, strain pop2, active compounds read low 0.981 | locus YOL012C, strain htz1 1.04 | locus YOL147C, strain pex11, active compounds read low 0.969 | locus YOR001W, strain rrp6, active compounds read low 0.986 | locus YOR061W, strain CKA2, active compounds read low 0.954 | locus YOR069W, strain VPS5, active compounds read low 0.986 | locus YOR070C, strain gyp1, active compounds read low 0.982 | locus YOR080W, strain dia2, active compounds read low 0.992 | locus YOR083W, strain WHI5, active compounds read low 0.977 | locus YOR106W, strain vam3, active compounds read low 0.989 | locus YOR136W, strain idh2, active compounds read low 0.976 | locus YOR144C, strain elg1, active compounds read low 0.98 | locus YOR184W, strain ser1, active compounds read low 0.941 | locus YOR231W, strain MKK1, active compounds read low 1.03 | locus YOR265W, strain rbl2, active compounds read low 1 | locus YOR270C, strain vph1, active compounds read low 1.02 | locus YOR290C, strain snf2, active compounds read low 0.984 | locus YOR316C, strain cot1, active compounds read low 0.982 | locus YPL051W, strain arl3, active compounds read low 0.979 | locus YPL078C, strain atp4, active compounds read low 0.98 | locus YPL106C, strain sse1, active compounds read low 1.01 | locus YPL240C, strain hsp82, active compounds read low 1.01 | locus YPL241C, strain CIN2, active compounds read low 0.983 | locus YPL256C, strain CLN2, active compounds read low 1.06 | locus YPR119W, strain clb2, active compounds read low 0.99 | locus YPR141C, strain kar3, active compounds read low 0.984 | locus YPR163C, strain tif3, active compounds read low 0.979 | locus YPR167C, strain met16, active compounds read low 0.974 | strain wtn01, active compounds read low 0.994
